This is a sample that favours compounds with a hit; in the whole collection about 4.2% have one here.
TCR act – Activators of T cell receptors: qHTS campaign; primary human leukocytes, anti-CD3, IL-2 HTRF, 48 h; Potency, µM (titrated, usually from 9.22 µM), for the others: at the top dose activation of IL-2 secretion, hits mostly activators; 330,000 tested, under 10 active; note: % of control where 0% means no effect
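1) Mix primary human leukocytes, a-CD3 beads and compound. 2) Incubate 48 hr. 3) Add HTRF IL-2 reagents (a-IL-2-K, a-IL-2-d2).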
ClpP mod – qHTS Assay for Activators of ClpP. purified B. subtilis ClpP, FRET peptide cleavage, 20 min. 340,000 tested, 1.9% active. Potency, µM (titrated, usually from 57.5 µM), inactives show top-dose activity change, negative = active; active = well fitted falling curve with a large enough effect; inconclusive = small, poorly fitted or top-dose-only effect; inactive = no such curve, though single readings can be large or run the other way; note: potency is the fitted concentration of half-maximal effect; the source files actives as falling curves though it sought activators and does not explain the sign; nearly all actives have a fitted effect of over 65% in size
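Purified B. subtilis ClpP, 10 microg/mL final in Tris/HCl pH8 with KCl, BSA, glycerol and Tween-20, cleaved an Abz/nitrotyrosine-quenched decapeptide. Fluorescence (ex 320, em 430) was read at 0 and 20 min at room temperature. Delta was normalized to 5.8 microM ADEP and DMSO/no-enzyme controls.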
uPA surface inh – qHTS for Inhibitors of Cell Surface uPA Generation. 330,000 tested, 0.31% active. Potency, µM (top dose mostly 38.3 µM), for the others: at the highest dose activity change, negative = inhibition, most hits filed as inhibitors. cell surface uPA generation assay, qHTS. AID 540303, 2011; active = well fitted inhibition curve with a large enough effect; inconclusive = small, poorly fitted or top-dose-only effect; inactive = no such curve, though single readings can be large or run the other way; tested in mouse RAW 264.7 cells; note: potency is the fitted concentration of half-maximal effect; % is set by controls: 0 for no effect and ±100 for the full control effect; nearly all actives have a fitted effect of over 55% in size
Sfp inh – qHTS Assay for Inhibitors of Bacillus subtilis Sfp phosphopantetheinyl transferase (PPTase). 310,000 tested, 3.5% active. Biochemical Sfp PPTase activity, qHTS. AID 1490, 2009. Potency, µM, for inactives: largest response in the series, negative = inhibition, actives largely listed as inhibitors;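 note: the enzyme is Sfp with the accession as filed and its product quenches rhodamine fluorescence; potency is the fitted concentration of half-maximal effect; 0% = enzyme reaction without inhibitor and -100% = no enzyme wells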
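Step 1, compound plus 15 nM Sfp-PPTase, 15 min, room temperature. Step 2, add rhodamine-CoA (5 uM) and BHQ-2-YbbR (12.5 uM). Step 3, read 525/598 nm fluorescence at 0 and 30 min.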
An asterisk follows results filed as active; ? = inconclusive; · = no result shown; ! = repeats disagree; [ ] = dose if it differs, or a comment. Unless noted, calls come from the whole dose curve; as a rule, active = well fitted curve in the direction sought with a large enough effect; inconclusive = small, poorly fitted or top-dose-only effect, or another doubt; inactive = no such curve, though single readings can be large; an effect the other way counts as inactive or inconclusive.

SMILES	TCR act	ClpP mod	uPA surface inh	Sfp inh
CCc1ccc2[nH]c(=O)c(C(c3nnnn3CCOC)N3CCN(c4ccc(F)cc4)CC3)cc2c1 (configuration not stated)	2.1%	0.0%	-5.8%	17.8µM*
Cc1ccc(CNc2oc(-c3ccco3)nc2C#N)cc1	8.9%[46.1 µM]	15.8µM*	-5.3%	-3.7%
O=C(Nc1ccc(NC(=S)NC(=O)c2cccs2)cc1)c1ccccc1	3.4%[46.1 µM]	-0.4%	7.4%	4.1%
Cc1ccccc1Cn1ccc(NC(=O)CCSc2nc(-c3ccco3)cc(C(F)(F)F)n2)n1	-2.2%	28.2µM*	11.0%	13.1%
Fc1ccccc1CSc1ccc(-c2ccco2)nn1	-3.3%	·	-9.0%	56.2µM*
Cc1ccc(/C=C/C(=O)NC2=NCCS2)cc1	-7.3%[46.1 µM]	-0.8%	10µM*	9.4%
COc1ccc(Cc2c3cc(OC)c(OC)cc3cc[n+]2C)cc1OC	12.6%	-7.5%	-16.8%	79.4µM*
O=C(Cc1c(O)c2ccccc2[nH]c1=O)NC1CCCCCC1	-9.9%	20µM*	12.0%	-18.5%
CC(=O)N1CCc2cc(S(=O)(=O)CCC(=O)NCc3ccc(C)o3)ccc21	2.8%	·	-2.6%	25.1µM*
CCN(C(=O)Cc1cccs1)c1nnc(-c2cc(OC)c(OC)c(OC)c2)s1	1.2%	22.4µM*	1.9%	5.6%
CC(C)CCN1CCNC(=O)C1CC(=O)N(C)CCCN1CCOCC1 (configuration not stated)	4.1%	31.6µM*	7.8%	21.5%
CCOc1ccccc1NC(=O)Cn1ccn(Cc2ccc(C)cc2)c(=O)c1=O	·	-1.3%	·	·
O=C(Nc1nccs1)C1CC(=O)N(CCc2ccc(F)cc2)C1 (configuration not stated)	-5.2%	·	5.6%	7.8%
CC(OC(=O)c1ccccc1OCC(=O)Nc1ccc(Br)cc1)C(=O)NC1CCCC1 (configuration not stated)	·	-4.3%	·	·
COc1ccc(NC(=O)CN(C)C(=O)c2cc(-c3ccc(Cl)cc3)nc3ccccc23)cc1	-6.4%	-1.7%	-1.9%	·
Cc1cc(NC(=O)c2cc(-c3ccco3)on2)nn1Cc1ccc(Cl)cc1	·	390.5%	-14.7%	17.8µM*
O=C(N/N=C/c1ccco1)c1ccccn1	·	-0.6%	-12.4%	50.1µM*
C=CCn1c(Cc2ccccc2)nnc1SCc1nc2ccccc2c(=O)[nH]1	-9.7%	·	-7.5%	-20.4%
N#Cc1c(-c2ccncc2)c2c([nH]c1=S)CCCC2	3.5%	-9.6%	-0.2%	5.01µM*
COc1ccc2c(=O)c3c(=O)n(Cc4ccco4)c(-c4ccco4)nc3oc2c1	0.4%	-8.5%	·	?
COc1cccc(NC(=O)CN(C)C(=O)Cc2cccc3ccccc23)c1	1.0%	-0.5%	5.9%	·
O=C(NC1CCCCC1)C(=S)NCc1ccccc1	-2.6%	1.5%	2.5%	4.3%
Oc1cc(NCc2ccc(F)cc2)cc2cccnc12	-5.5%	·	?	·
Cn1ncc([N+](=O)[O-])c1C(=O)Nc1ccc(-c2nc3ccccc3o2)cc1	6.1%	1.1%	1.2%	10.5%
COc1cccc(CN(C)C(=O)C2CC(=O)N(c3ccc4c(c3)OCCO4)C2)c1 (configuration not stated)	-1.5%	14.1µM*	0.4%	·
SMILES	TCR act	ClpP mod	uPA surface inh	Sfp inh
CCN(CC(=O)Nc1ccc2c(c1)OCCO2)C(=O)COc1ccc(C)cc1	-4.3%	-4.7%	-2.2%	-0.5%
Cc1csc2ncc(C(=O)NCc3ccco3)c(=O)n12	0.2%[46.1 µM]	20µM*	-4.5%	-9.0%
Nc1ccc(-c2nc3ccc(-c4nc5ccccc5o4)cc3[nH]2)cc1	5.6%	32.1%	-6.4%	13.2%
COC(=O)CC1C(=O)NCCN1C(=S)NC(=O)c1ccccc1[N+](=O)[O-] (configuration not stated)	1.5%[46.1 µM]	-0.8%	7.7%	79.4µM*
CC(C)CNC(=O)c1c2c(nc3ccccc13)-c1ccccc1CC2	1.0%	28.2µM*	-2.2%	4.3%
Cc1ccccc1NC(=O)COc1ccccc1C(=O)Nc1ccccc1	·	-24.6%	·	·
Cc1nn(-c2ccccc2)c2[nH]c(=O)c(CNc3ccc(N4CCOCC4)cc3)cc12	-1.6%	-3.6%	4.4%	44.7µM*
CC(C)(C)NC(=O)C(c1ccncc1)N(Cc1cccs1)C(=O)c1csnn1 (configuration not stated)	3.2%	·	-0.9%	-9.0%
COc1ccccc1CNC(=O)c1c(N)n(CCCN2CCOCC2)c2nc3ccccc3nc12	·	?	-11.5%	56.2µM*
Cc1ccc(CSc2ccc(-c3ccc4c(c3)OCO4)nn2)cc1	-3.3%[46.1 µM]	28.2µM*	0.5%	-19.3%
c1ccc(CSc2ccc(-c3ccco3)nn2)cc1	-5.6%[46.1 µM]	-4.7%	-20.0%	31.6µM*
CC(=O)Nc1ccc(NC(=O)CSc2ccc(-c3cccnc3)nn2)cc1	3.3%	-3.3%	0.6%	6.4%
CN(C)c1ccc(N=Cc2nc(-c3ccccc3)oc2O)cc1	5.3%	22.4µM*	-3.8%	-2.4%
NC(=O)c1ccsc1NC(=O)c1ccc([N+](=O)[O-])o1	5.7%	-1.2%	7.08µM*	·
CCOc1ccc2[nH]c(=O)c(CN(Cc3cccnc3)C(=O)Nc3ccccc3OC)cc2c1	1.0%	?	-7.8%	20.1%
CCN(CC)CCCNc1oc(-c2ccc(OC)c(OC)c2)nc1C#N	3.8%	-1.9%	-5.1%	-11.6%
N#Cc1c2n(c3c(-c4ccccc4)ncnc13)CCC2	2.2%	31.6µM*	1.7%	5.0%
FC(F)(F)C(F)(F)C(F)(F)C(F)(F)C(F)(F)F	·	·	·	6.3%
CCN(CC)CCC(c1ccc(N(C)C)cc1)c1c(OC)cc(OC)c2c(C)cc(=O)oc12 (configuration not stated)	·	·	·	-11.2%
O=C(COc1ccc(C(=S)N2CCOCC2)cc1Cl)Nc1ccccc1Cl	4.4%	·	-1.4%	20µM*
O=C(CCCn1c(=O)c2ccccc2n(CC(=O)Nc2cccc(Cl)c2)c1=O)NCc1ccc2c(c1)OCO2	·	-0.2%	·	·
O=S1(=O)CCOC[C@H](c2ccccc2)N1Cc1ccc(F)cc1	·	1.2%	·	·
N#Cc1ccccc1S(=O)(=O)N1CCN(C(=O)CN2CCCSc3ccccc32)CC1	-1.3%	0.2%	-4.5%	·
CCN(CCCNC(=O)c1ccc(Sc2ccc(Cl)cc2)c(NC(C)=O)c1)c1cccc(C)c1	·	-17.6%	·	·
COCCn1c(-c2ccc(C)cc2)nc2c(c(=O)c3ccccc3n2C)c1=O	-0.6%	0.5%	?	·
CCn1c(/C=C/c2ccccc2)nc2ccccc21	·	14.1µM*	?	2.3%
Cc1ccc(N2C(=O)[C@@H]3[C@H](C2=O)[C@H]2C=CC=NN2[C@@H]3C(=O)Nc2ccccc2)cc1	-1.8%	0.7%	-1.1%	-14.2%
O=C(NC1CCCCCC1)C(=S)NCCc1ccccc1	-0.4%	·	1.9%	14.1µM*
O=C(Nc1cccc(F)c1)N1CCCC2(CCNCC2)C1	·	·	·	-3.9%
Cc1cccn2c(=O)c3cc(C(=O)NC4CCCC4)c(=N)n(Cc4ccc(F)cc4)c3nc12	13.4%	3.6%	1.3%	?
